What all share (assay): PBM; 200 nM protein, PBS
What all share (details): dsDNA, one strand shown

Test [1] deals with HESX1 (Homo sapiens, UniProt Q9UBX0 95-180, R165K).
Test [2] addresses SHOX (Homo sapiens, UniProt O15266 103-189).
Another test concerns the target ALX4 (Homo sapiens, UniProt Q9H161 200-286, Q225E).
In test [3] the target is HESX1 (Homo sapiens, UniProt Q9UBX0 95-180).
A further test deals with MSX2 (Homo sapiens, UniProt P35548 130-214, R199I).
In test [4] the target is ALX1 (Homo sapiens, UniProt Q15699 118-204, L144V).
ALX1 (Homo sapiens, UniProt Q15699 118-204, L144V), sequence (Q15699 118-204 L144V): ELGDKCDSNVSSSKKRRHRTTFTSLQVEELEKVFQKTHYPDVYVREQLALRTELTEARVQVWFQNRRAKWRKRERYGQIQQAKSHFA
Test [5] has as its target ALX3 (Homo sapiens, UniProt O95076 139-225, N203Q).
Test [6] addresses SHOX (Homo sapiens, UniProt O15266 103-189, R173C).
The target in test [7] is ALX1 (Homo sapiens, UniProt Q15699 118-204, L144R).
ALX1 (Homo sapiens, UniProt Q15699 118-204, L144R), sequence (Q15699 118-204 L144R): as the sequence (Q15699 118-204 L144V) above, with V27R counted along it
Test [8] concerns the target ALX3 (Homo sapiens, UniProt O95076 139-225).
Test [9] deals with PROP1 (Homo sapiens, UniProt O75360 56-141).
PROP1 (Homo sapiens, UniProt O75360 56-141), sequence (O75360 56-141): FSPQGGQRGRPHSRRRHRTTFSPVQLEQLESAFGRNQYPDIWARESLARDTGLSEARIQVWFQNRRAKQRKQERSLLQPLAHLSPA
Test [10] concerns the target HESX1 (Homo sapiens, UniProt Q9UBX0 95-180, R109Q).
Test [11] deals with PROP1 (Homo sapiens, UniProt O75360 56-141, R99H).
PROP1 (Homo sapiens, UniProt O75360 56-141, R99H), sequence (O75360 56-141 R99H): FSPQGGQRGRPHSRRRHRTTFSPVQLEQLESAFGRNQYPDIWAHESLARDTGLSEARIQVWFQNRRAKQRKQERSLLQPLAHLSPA
For test [12], the target named is ALX3 (Homo sapiens, UniProt O95076 139-225, L168Q).
ALX3 (Homo sapiens, UniProt O95076 139-225, L168Q), sequence (O95076 139-225 L168Q): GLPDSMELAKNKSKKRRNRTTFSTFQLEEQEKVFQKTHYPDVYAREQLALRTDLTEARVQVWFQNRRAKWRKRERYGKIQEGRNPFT
The target in test [13] is HESX1 (Homo sapiens, UniProt Q9UBX0 95-180, P111T).
HESX1 (Homo sapiens, UniProt Q9UBX0 95-180, P111T), sequence (Q9UBX0 95-180 P111T): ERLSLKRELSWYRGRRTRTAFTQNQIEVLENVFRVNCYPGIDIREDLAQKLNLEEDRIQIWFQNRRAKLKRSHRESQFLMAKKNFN
Test [14] addresses ALX3 (Homo sapiens, UniProt O95076 139-225, L168V).
The target in test [15] is PROP1 (Homo sapiens, UniProt O75360 56-141, F88S).
PROP1 (Homo sapiens, UniProt O75360 56-141, F88S), sequence (O75360 56-141 F88S): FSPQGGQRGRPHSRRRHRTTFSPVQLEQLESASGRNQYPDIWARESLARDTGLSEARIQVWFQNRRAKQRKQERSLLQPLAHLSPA
Test [16] addresses HESX1 (Homo sapiens, UniProt Q9UBX0 95-180, F115L).
The target of test [17] is ALX1 (Homo sapiens, UniProt Q15699 118-204).
ALX1 (Homo sapiens, UniProt Q15699 118-204), sequence (Q15699 118-204): as the sequence (Q15699 118-204 L144V) above, with V27L counted along it
In test [18] the target is ALX3 (Homo sapiens, UniProt O95076 139-225, N203S).
ALX3 (Homo sapiens, UniProt O95076 139-225, N203S), sequence (O95076 139-225 N203S): as the sequence (O95076 139-225 L168Q) above, with Q30L, N65S counted along it

HESX1 (Homo sapiens, UniProt Q9UBX0 95-180), sequence (Q9UBX0 95-180): as the sequence (Q9UBX0 95-180 P111T) above, with T17P counted along it
SHOX (Homo sapiens, UniProt O15266 103-189), sequence (O15266 103-189): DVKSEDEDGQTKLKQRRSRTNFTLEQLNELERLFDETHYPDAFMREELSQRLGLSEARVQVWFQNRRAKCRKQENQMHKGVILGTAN
SHOX (Homo sapiens, UniProt O15266 103-189, R173C), sequence (O15266 103-189 R173C): as the sequence (O15266 103-189) above, with R71C counted along it
HESX1 (Homo sapiens, UniProt Q9UBX0 95-180, R165K), sequence (Q9UBX0 95-180 R165K): as the sequence (Q9UBX0 95-180 P111T) above, with T17P, R71K counted along it
ALX3 (Homo sapiens, UniProt O95076 139-225), sequence (O95076 139-225): as the sequence (O95076 139-225 L168Q) above, with Q30L counted along it
ALX3 (Homo sapiens, UniProt O95076 139-225, N203Q), sequence (O95076 139-225 N203Q): as the sequence (O95076 139-225 L168Q) above, with Q30L, N65Q counted along it
MSX2, sequence (P35548 130-214 R199I): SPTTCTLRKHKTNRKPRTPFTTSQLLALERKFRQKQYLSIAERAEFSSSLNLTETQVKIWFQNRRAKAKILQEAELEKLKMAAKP
ALX3 (Homo sapiens, UniProt O95076 139-225, L168V), sequence (O95076 139-225 L168V): as the sequence (O95076 139-225 L168Q) above, with Q30V counted along it
ALX4, sequence (Q9H161 200-286 Q225E): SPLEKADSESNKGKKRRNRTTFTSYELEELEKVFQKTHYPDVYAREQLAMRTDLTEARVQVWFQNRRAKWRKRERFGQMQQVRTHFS
HESX1 (Homo sapiens, UniProt Q9UBX0 95-180, R109Q), sequence (Q9UBX0 95-180 R109Q): as the sequence (Q9UBX0 95-180 P111T) above, with R15Q, T17P counted along it
HESX1 (Homo sapiens, UniProt Q9UBX0 95-180, F115L), sequence (Q9UBX0 95-180 F115L): as the sequence (Q9UBX0 95-180 P111T) above, with T17P, F21L counted along it

In the case of TTAATTAA, the binding signal with HESX1 [1] is 13.7 upbm affinity estimate (log intensity, higher = more binding, comparable within an allelic series); with SHOX [2], 13.3 upbm affinity estimate (log intensity, higher = more binding, comparable within an allelic series); with ALX4 it was 14.7 upbm affinity estimate (log intensity, higher = more binding, comparable within an allelic series); in the test with HESX1 [3], 13.6 upbm affinity estimate (log intensity, higher = more binding, comparable within an allelic series); with MSX2, 13.1 upbm affinity estimate (log intensity, higher = more binding, comparable within an allelic series); with ALX1 [4], 12.3 upbm affinity estimate (log intensity, higher = more binding, comparable within an allelic series). Besides, the binding signal in the test with ALX3 [5] is 8.75 upbm affinity estimate (log intensity, higher = more binding, comparable within an allelic series); with SHOX [6] it was 11.2 upbm affinity estimate (log intensity, higher = more binding, comparable within an allelic series); in the test with ALX1 [7] it was 11.9 upbm affinity estimate (log intensity, higher = more binding, comparable within an allelic series); with ALX3 [8], 13 upbm affinity estimate (log intensity, higher = more binding, comparable within an allelic series); in the test with PROP1 [9], 12.3 upbm affinity estimate (log intensity, higher = more binding, comparable within an allelic series); with HESX1 [10], 11.2 upbm affinity estimate (log intensity, higher = more binding, comparable within an allelic series). In addition, the binding signal in the test with PROP1 [11] was 12.4 upbm affinity estimate (log intensity, higher = more binding, comparable within an allelic series); in the test with ALX3 [12] it was 11.7 upbm affinity estimate (log intensity, higher = more binding, comparable within an allelic series); with HESX1 [13], 12.6 upbm affinity estimate (log intensity, higher = more binding, comparable within an allelic series); with ALX3 [14], 11.6 upbm affinity estimate (log intensity, higher = more binding, comparable within an allelic series); with PROP1 [15] it was 8.42 upbm affinity estimate (log intensity, higher = more binding, comparable within an allelic series); in the test with HESX1 [16], 8.85 upbm affinity estimate (log intensity, higher = more binding, comparable within an allelic series). Further, the binding signal with ALX1 [17] was 12.9 upbm affinity estimate (log intensity, higher = more binding, comparable within an allelic series); in the test with ALX3 [18], 8.98 upbm affinity estimate (log intensity, higher = more binding, comparable within an allelic series).
With ATTAATGA, the binding signal with HESX1 [1] is 11.4 upbm affinity estimate (log intensity, higher = more binding, comparable within an allelic series); with SHOX [2], 11.5 upbm affinity estimate (log intensity, higher = more binding, comparable within an allelic series); with ALX4, 12.8 upbm affinity estimate (log intensity, higher = more binding, comparable within an allelic series); with ALX1 [4], 11.6 upbm affinity estimate (log intensity, higher = more binding, comparable within an allelic series); with ALX3 [5], 8.5 upbm affinity estimate (log intensity, higher = more binding, comparable within an allelic series); in the test with SHOX [6] it was 9.51 upbm affinity estimate (log intensity, higher = more binding, comparable within an allelic series). Further, the binding signal with ALX1 [7] was 11.4 upbm affinity estimate (log intensity, higher = more binding, comparable within an allelic series); in the test with ALX3 [8] it was 12.3 upbm affinity estimate (log intensity, higher = more binding, comparable within an allelic series); with PROP1 [9] it was 11.2 upbm affinity estimate (log intensity, higher = more binding, comparable within an allelic series); in the test with HESX1 [10], 8.79 upbm affinity estimate (log intensity, higher = more binding, comparable within an allelic series); with PROP1 [11] it was 10.9 upbm affinity estimate (log intensity, higher = more binding, comparable within an allelic series); in the test with ALX3 [12] it was 10.3 upbm affinity estimate (log intensity, higher = more binding, comparable within an allelic series). For the same sequence, the binding signal is 9.84 upbm affinity estimate (log intensity, higher = more binding, comparable within an allelic series) with ALX3 [14]; 7.87 upbm affinity estimate (log intensity, higher = more binding, comparable within an allelic series) with PROP1 [15]; 7.87 upbm affinity estimate (log intensity, higher = more binding, comparable within an allelic series) in the test with HESX1 [16]; 12.2 upbm affinity estimate (log intensity, higher = more binding, comparable within an allelic series) with ALX1 [17]; 8.58 upbm affinity estimate (log intensity, higher = more binding, comparable within an allelic series) with ALX3 [18].
Take GTTAATTA: the binding signal is 13.7 upbm affinity estimate (log intensity, higher = more binding, comparable within an allelic series) with HESX1 [1]; 13.1 upbm affinity estimate (log intensity, higher = more binding, comparable within an allelic series) in the test with SHOX [2]; 14.5 upbm affinity estimate (log intensity, higher = more binding, comparable within an allelic series) with ALX4; 13.6 upbm affinity estimate (log intensity, higher = more binding, comparable within an allelic series) in the test with HESX1 [3]; 13.1 upbm affinity estimate (log intensity, higher = more binding, comparable within an allelic series) with MSX2; 12.3 upbm affinity estimate (log intensity, higher = more binding, comparable within an allelic series) in the test with ALX1 [4]. The binding signal in the test with ALX3 [5] was 8.67 upbm affinity estimate (log intensity, higher = more binding, comparable within an allelic series); with SHOX [6], 10.7 upbm affinity estimate (log intensity, higher = more binding, comparable within an allelic series); in the test with ALX1 [7], 12 upbm affinity estimate (log intensity, higher = more binding, comparable within an allelic series); in the test with ALX3 [8], 13 upbm affinity estimate (log intensity, higher = more binding, comparable within an allelic series); with PROP1 [9], 12.1 upbm affinity estimate (log intensity, higher = more binding, comparable within an allelic series); with HESX1 [10], 10.5 upbm affinity estimate (log intensity, higher = more binding, comparable within an allelic series). The binding signal with PROP1 [11] is 12.1 upbm affinity estimate (log intensity, higher = more binding, comparable within an allelic series); with ALX3 [12], 11.5 upbm affinity estimate (log intensity, higher = more binding, comparable within an allelic series); with HESX1 [13], 12.3 upbm affinity estimate (log intensity, higher = more binding, comparable within an allelic series); with ALX3 [14] it was 11.2 upbm affinity estimate (log intensity, higher = more binding, comparable within an allelic series); in the test with PROP1 [15], 8.2 upbm affinity estimate (log intensity, higher = more binding, comparable within an allelic series); in the test with HESX1 [16] it was 8.41 upbm affinity estimate (log intensity, higher = more binding, comparable within an allelic series). The binding signal in the test with ALX1 [17] was 13 upbm affinity estimate (log intensity, higher = more binding, comparable within an allelic series); in the test with ALX3 [18], 8.84 upbm affinity estimate (log intensity, higher = more binding, comparable within an allelic series).
Take GGTAATTA: the binding signal is 13.1 upbm affinity estimate (log intensity, higher = more binding, comparable within an allelic series) with HESX1 [1]; 12.7 upbm affinity estimate (log intensity, higher = more binding, comparable within an allelic series) with SHOX [2]; 13.9 upbm affinity estimate (log intensity, higher = more binding, comparable within an allelic series) in the test with ALX4; 13.2 upbm affinity estimate (log intensity, higher = more binding, comparable within an allelic series) with HESX1 [3]; 13.3 upbm affinity estimate (log intensity, higher = more binding, comparable within an allelic series) in the test with MSX2; 12.1 upbm affinity estimate (log intensity, higher = more binding, comparable within an allelic series) with ALX1 [4]. For the same sequence, the binding signal in the test with ALX3 [5] was 8.47 upbm affinity estimate (log intensity, higher = more binding, comparable within an allelic series); with SHOX [6], 10 upbm affinity estimate (log intensity, higher = more binding, comparable within an allelic series); in the test with ALX1 [7] it was 11.8 upbm affinity estimate (log intensity, higher = more binding, comparable within an allelic series); with ALX3 [8] it was 12.8 upbm affinity estimate (log intensity, higher = more binding, comparable within an allelic series); with PROP1 [9] it was 11.9 upbm affinity estimate (log intensity, higher = more binding, comparable within an allelic series); in the test with HESX1 [10] it was 9.54 upbm affinity estimate (log intensity, higher = more binding, comparable within an allelic series). Also, the binding signal with PROP1 [11] is 11.8 upbm affinity estimate (log intensity, higher = more binding, comparable within an allelic series); in the test with ALX3 [12], 11 upbm affinity estimate (log intensity, higher = more binding, comparable within an allelic series); with HESX1 [13], 11.7 upbm affinity estimate (log intensity, higher = more binding, comparable within an allelic series); in the test with ALX3 [14], 10.7 upbm affinity estimate (log intensity, higher = more binding, comparable within an allelic series); with PROP1 [15], 7.94 upbm affinity estimate (log intensity, higher = more binding, comparable within an allelic series); with HESX1 [16] it was 8.04 upbm affinity estimate (log intensity, higher = more binding, comparable within an allelic series). The binding signal with ALX1 [17] was 12.8 upbm affinity estimate (log intensity, higher = more binding, comparable within an allelic series); with ALX3 [18] it was 8.62 upbm affinity estimate (log intensity, higher = more binding, comparable within an allelic series).
For the sequence AATAATTA, the binding signal with HESX1 [1] is 13 upbm affinity estimate (log intensity, higher = more binding, comparable within an allelic series); with SHOX [2], 12.1 upbm affinity estimate (log intensity, higher = more binding, comparable within an allelic series); with ALX4, 13.7 upbm affinity estimate (log intensity, higher = more binding, comparable within an allelic series); with HESX1 [3], 13 upbm affinity estimate (log intensity, higher = more binding, comparable within an allelic series); with MSX2 it was 13.1 upbm affinity estimate (log intensity, higher = more binding, comparable within an allelic series); with ALX1 [4], 11.9 upbm affinity estimate (log intensity, higher = more binding, comparable within an allelic series). Moreover, the binding signal with ALX3 [5] was 8.63 upbm affinity estimate (log intensity, higher = more binding, comparable within an allelic series); with SHOX [6], 9.86 upbm affinity estimate (log intensity, higher = more binding, comparable within an allelic series); with ALX1 [7], 11.7 upbm affinity estimate (log intensity, higher = more binding, comparable within an allelic series); in the test with ALX3 [8] it was 12.8 upbm affinity estimate (log intensity, higher = more binding, comparable within an allelic series); in the test with PROP1 [9], 11.8 upbm affinity estimate (log intensity, higher = more binding, comparable within an allelic series); with HESX1 [10] it was 9.38 upbm affinity estimate (log intensity, higher = more binding, comparable within an allelic series). Besides, the binding signal is 11.6 upbm affinity estimate (log intensity, higher = more binding, comparable within an allelic series) with PROP1 [11]; 10.9 upbm affinity estimate (log intensity, higher = more binding, comparable within an allelic series) in the test with ALX3 [12]; 11.5 upbm affinity estimate (log intensity, higher = more binding, comparable within an allelic series) with HESX1 [13]; 10.6 upbm affinity estimate (log intensity, higher = more binding, comparable within an allelic series) with ALX3 [14]; 7.89 upbm affinity estimate (log intensity, higher = more binding, comparable within an allelic series) in the test with PROP1 [15]; 8.2 upbm affinity estimate (log intensity, higher = more binding, comparable within an allelic series) with HESX1 [16]. In addition, the binding signal is 12.5 upbm affinity estimate (log intensity, higher = more binding, comparable within an allelic series) with ALX1 [17] and 8.7 upbm affinity estimate (log intensity, higher = more binding, comparable within an allelic series) with ALX3 [18].

These data come from paper PMC11006913.
